Measurements taken from ChEMBL document CHEMBL3433997, “St. Jude Leishmania screening dataset” (2016).

Assays:
Type in all cases: functional
[1] = target: Solute carrier family 2, facilitated glucose transporter member 1 (Homo sapiens) (UniProt P11166); experiment: ST_JUDE_LEISH: Cytotoxicity at 2uM final concentration against transgenic Leishmania Mexicana promastigotes LmGLUT1 that are glucose transport deficient and complemented with the human glucose transporter GLUT1. Activity is measured by DNA content using SYBR green in vitro
Solute carrier family 2, facilitated glucose transporter member 1 (Homo sapiens), sequence (P11166 whole entry): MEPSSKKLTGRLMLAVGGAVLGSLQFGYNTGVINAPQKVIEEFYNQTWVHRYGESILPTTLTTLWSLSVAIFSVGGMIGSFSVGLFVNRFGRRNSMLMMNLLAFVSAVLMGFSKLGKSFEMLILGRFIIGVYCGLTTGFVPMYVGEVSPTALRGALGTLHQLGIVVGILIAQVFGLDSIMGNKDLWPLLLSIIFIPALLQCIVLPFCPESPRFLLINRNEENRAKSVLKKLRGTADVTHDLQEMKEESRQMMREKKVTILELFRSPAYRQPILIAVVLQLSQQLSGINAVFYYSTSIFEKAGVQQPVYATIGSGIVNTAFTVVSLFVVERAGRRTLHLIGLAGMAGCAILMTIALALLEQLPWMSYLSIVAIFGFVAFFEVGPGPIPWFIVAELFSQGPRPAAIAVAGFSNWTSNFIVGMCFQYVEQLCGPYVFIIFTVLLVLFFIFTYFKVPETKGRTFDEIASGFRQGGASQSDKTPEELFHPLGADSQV

[2] = target: Hexose transporter 1 (Plasmodium falciparum) (UniProt O97467); experiment: ST_JUDE_LEISH: Cytotoxicity at 2uM final concentration against transgenic Leishmania Mexicana promastigotes LmPfHT that are glucose transport deficient and complemented with the Plasmodium falciparum hexose transporter. Activity is measured by DNA content using SYBR green in vitro
[3] = target: Glucose transporter (Leishmania mexicana) (UniProt O61059); experiment: ST_JUDE_LEISH: Cytotoxicity at 2uM final concentration against transgenic Leishmania Mexicana promastigotes LmGT2 that are glucose transport deficient and complemented with the L. Mexicana glucose transporter 2. Activity is measured by DNA content using SYBR green in vitro

Row | Compound | inhibition [1] [%] | inhibition [2] [%] | inhibition [3] [%]
1 | Nc1c2c(nc3ccc(C(=O)Nc4ccc(Br)cc4)cc13)CCCC2 | 5.71 | 6.08 | 2.67
2 | CN(C)c1cccc2c(S(=O)(=O)Nc3cccc(CCN4CCC(N5CCCCC5)CC4)c3)cccc12 | 0.3 | -3.51 | -0.34
3 | Fc1cccc(COc2ccc(Nc3ncnc4sc(C#C[C@H]5CC[C@H](CNCC(F)(F)F)N5)cc34)cc2Cl)c1 | 1.63 | 1.52 | 1.3
4 | CS(=O)(=O)CCNCc1ccc(-c2cc3c(Nc4ccc(OCc5cccc(F)c5)c(Cl)c4)ncnc3s2)[nH]1 | 0.33 | 0.24 | 0.92
5 | CCCn1c(O)nnc1SCC(=O)Nc1cc(C(F)(F)F)ccc1Cl | 6.43 | 4.55 | 6.33
6 | CN1CCCN(c2ccnc3cc4c(cc23)N(C(=O)c2ccc(Cl)c(Cl)c2)CC4)CC1 | 0.8 | 1.89 | 1.54
7 | Cc1cccc2nc(-c3cccc(-c4ccc(NC(=O)NC(C)C)cc4)c3)[nH]c12 | 0 | 2.42 | -0.9
8 | Cn1cnc2c(Nc3ccncc3)nc(-c3ccc(OC(F)(F)F)cc3)nc21 | 2.51 | 1.84 | 2.19
9 | CC1(C)NC(N)=NC(=N)N1OCCCOc1cc(Cl)cc(Cl)c1 | 4.4 | 7.49 | 2.47
10 | O=C(Nc1ccc(-c2cccc(-c3nc4cc(C(F)(F)F)ccc4[nH]3)c2)cc1)c1cccnc1 | 0.28 | 0.06 | -1.11
11 | COc1cc2nc(-c3ccccc3)nc(N3CCN(CC(=O)N4CCCC4)CC3)c2cc1OC | 3.46 | 1.22 | 4.86
12 | CCOc1cc2c(cc1OCC)C(c1cc(OC)c(O)cc1Cl)NCC2 (stereo unspecified) | 2.01 | 0.45 | 2.79
